Source: PubChem BioAssay (National Center for Advancing Translational Sciences (NCATS))
Shown are actives, neighbours in structure and some others; about 12% of the full set was active somewhere.
G9a block: inhibitors of human histone lysine methyltransferase G9a; Potency, µM (highest dose often 102 µM), inactives show at the highest dose activity, negative = inhibition, usual class: inhibitors; AID 504332; Q96KQ7; G9a H3K9 monomethylation, AlphaScreen, 2 h; 350,000 compounds, 8.8% hits; further: on the % scale 0 is the no-effect control and ±100 the full control effect; nearly all actives have a fitted effect of over 75% in size
Target sequence (Q96KQ7 913-1193 limits assumed): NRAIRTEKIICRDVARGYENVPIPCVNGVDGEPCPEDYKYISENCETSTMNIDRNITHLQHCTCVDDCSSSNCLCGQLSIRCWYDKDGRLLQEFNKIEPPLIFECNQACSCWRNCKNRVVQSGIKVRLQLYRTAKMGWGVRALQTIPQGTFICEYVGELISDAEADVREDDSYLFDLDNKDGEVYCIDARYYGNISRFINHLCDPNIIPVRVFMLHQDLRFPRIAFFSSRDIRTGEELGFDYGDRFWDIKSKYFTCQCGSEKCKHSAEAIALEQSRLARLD
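Chemiluminescent proximity detection of H3K9 monomethylation, read after 10 min bead incubation in the dark. Reaction: 20 nM G9a, 500 nM biotin-H3K9 peptide, 20 uM SAM cofactor, 2 h, room temperature, following 15 min enzyme-compound preincubation.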
BAZ2B block: blocks human BAZ2B; AID 504333; 360,000 compounds, 4.4% hits; Potency, µM (doses to about 114 µM), for inactives: top-dose activity change, negative = inhibition, actives largely listed as inhibitors; AlphaScreen BAZ2B-H3K14Ac peptide displacement; Q9UIF8; further: on the % scale 0 is the no-effect control and ±100 the full control effect; nearly all actives have a fitted effect of over 60% in size
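In this displacement format the biotinylated H3(5-23) peptide acetylated at Lys14 serves as ligand at 50 nM, with BAZ2B at 50 nM in PBS pH 7.4 containing 0.01% Tween-20. Donor and acceptor beads are 10 ug/mL final.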
HP1b chromo inh: inhibitors of HP1-beta chromodomain binding to methylated histone tails | Potency, µM (doses to about 114 µM), without a hit: at the highest dose activity change, negative = inhibition, hits mostly inhibitors | 390,000 compounds, 0.56% hits | AID 540317 | AlphaScreen HP1-beta / biotin-H3K9me3 peptide binding | P83916; further: nearly all actives have a fitted effect of over 70% in size
Target sequence (P83916 whole entry, looked up): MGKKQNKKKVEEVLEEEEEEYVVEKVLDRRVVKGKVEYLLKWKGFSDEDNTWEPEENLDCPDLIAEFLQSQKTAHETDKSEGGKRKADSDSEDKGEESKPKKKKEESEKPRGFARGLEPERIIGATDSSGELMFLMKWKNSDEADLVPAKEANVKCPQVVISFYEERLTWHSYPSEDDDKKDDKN
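AlphaScreen: HP1-beta (50 nM) preformed 30 min with biotin-H3(1-18)K9me3 peptide (50 nM) in PBS pH 7.4, 0.01% Tween-20. Compound added for 30 min at RT, then streptavidin donor/nickel chelate acceptor beads (10 ug/mL) for 30 min.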
JMJD2A Tudor inh: inhibitors of human JMJD2A Tudor domain; AlphaScreen JMJD2A-Tudor / H3K4me3 peptide binding; Potency, µM (series often up to 114 µM), inactives show top-dose activity change, negative = inhibition, usual class: inhibitors; 390,000 compounds, 4.4% hits; AID 504339; further: on the % scale 0 is the no-effect control and ±100 the full control effect; nearly all actives have a fitted effect of over 50% in size
Sfp PPTase inh: Sfp phosphopantetheinyl transferase inhibition; Potency, µM, without a hit: largest response in the series, negative = inhibition, actives largely listed as inhibitors; AID 1490; 310,000 compounds, 3.5% hits; Biochemical Sfp PPTase activity, qHTS; Q9F4F7;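 further: the enzyme is Sfp with the accession as filed and its product quenches rhodamine fluorescence; 0% = enzyme reaction without inhibitor and -100% = no enzyme wells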
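After 15 min at room temperature with compound, 15 nM Sfp received 5 uM rhodamine-CoA plus 12.5 uM BHQ-2-ybbR (50 mM Hepes pH 7.6, 10 mM MgCl2). Rate came from the fluorescence difference over 30 min, ex 525/em 598 nm.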
Starred values were filed as active, the others as inactive; ? = inconclusive; / = no result shown; [ ] = remark or other dose. The call rests on the fitted dose curve; in most records, active means well fitted curve in the direction sought with a large enough effect; inconclusive means small, poorly fitted or top-dose-only effect, or another doubt; inactive means no such curve, though single readings can be large; an effect the other way counts as inactive or inconclusive. Potency means the concentration at half of the fitted maximal effect.

SMILES	G9a block	BAZ2B block	HP1b chromo inh	JMJD2A Tudor inh	Sfp PPTase inh
Cc1ccc(NC(=O)CCS(=O)(=O)c2cc3[nH]c(=O)c(=O)[nH]c3cc2C)cc1	19.7%[59 µM]	-5.2%	38.6%	-14.3%	9.8%
CCN(CC(=O)NCc1ccc(Cl)cc1)C(=O)CCc1ccccc1O	-11.3%	-13.3%	27.8%	-7.1%	8.8%
COc1cc(-c2n[nH]c(=S)n2-c2cccc(C(F)(F)F)c2)cc(OC)c1OC	?	4.8%	13.0%	89.1µM*	-20.1%
CC(C)(C)C1=CC(=Nc2ccccc2N)C=C(C(C)(C)C)C1=O	29.1%[59 µM]	3.7%	4.47µM*	3.98µM*	22.5%
Cc1[nH]n(-c2ccccc2)c(=O)c1CCO	/	1.6%	35.8%	4.2%	15.4%
CCCOC(=O)C(=O)NNc1ccccc1	39.8µM*	6.5%	22.7%	3.0%	-18.1%
CSc1nc(O)c(C(c2ccc(O)cc2)c2c(O)nc(SC)[nH]c2=O)c(=O)[nH]1	10µM*	?	?	-6.3%	50.1µM*
COCCCNC(=S)N/N=C/c1ccc(O)cc1O	3.8%	6.31µM*	16.4%	50.1µM*	20.1%
Cc1ccccc1OCCn1c(=S)[nH]c2c(N)ncnc21	1.78µM*	-24.1%	?	7.08µM*	-28.5%
COc1ccc(-c2ccc(C(=S)N3CCN(C(C)=O)CC3)o2)cc1	6.31µM*	?	?	?	12.6µM*
O=C(N/N=C/c1ccco1)Nc1ccccc1	79.4µM*	2.4%	-0.2%	-10.5%	5.4%
C=CC(=O)c1ccc(CCCCCC)cc1	11.2µM*	/	/	/	?
CCN(CC)c1ccc(CNCCCSc2nnnn2C)cc1	-39.6%[59 µM]	?	21.0%	?	/
COc1ccccc1N1CCN(/N=C/c2ccc(OC)c(OC)c2OC)CC1	35.5µM*	31.6µM*	-2.4%	?	8.5%
COC(=O)c1c(NC(=O)COc2ccc(C(C)C)cc2)sc2c1CCCC2	?	-0.3%	26.2%	-0.7%	/
N#Cc1ccc(NC(=O)CNc2cc(S(=O)(=O)N3CCOCC3)ccc2NCC2CCCO2)cc1 (stereo not drawn)	39.8µM*	-15.2%	30.8%	-18.0%	-7.2%
O=C(O)c1ccc(NS(=O)(=O)c2cccc(C(=O)Nc3ccc(Br)cc3)c2)cc1	20.4%[0.501 µM]	7.4%	39.2%	-13.6%	17.6%
Nc1ccc(C(=O)N/N=C/c2c[nH]c3ccccc23)cc1	32.3%	-23.2%	13.5%	-19.8%	-10.0%
O=Nc1c(O)n(Cc2cccc(Cl)c2)c2ccccc12	/	-31.0%	-4.5%	-27.1%	6.4%
O=[N+]([O-])c1cccc(OCCCN2CCC(Cc3ccccc3)CC2)c1	/	/	-14.8%	79.4µM*	/
O=C(C1CCN(S(=O)(=O)c2ccc(Br)s2)CC1)N1CCN(c2cccc(C(F)(F)F)c2)CC1	-38.3%[59 µM]	-7.8%	25.0%	-12.7%	/
COc1ccc(C2Nc3ccccc3C(=O)N2Cc2ccccc2)cc1COc1ccccc1OC (stereo not drawn)	/	/	/	-21.1%	/
O=C(NNC(=O)c1csc(-c2cccnc2)n1)c1ccccc1	/	-6.7%	36.7%	2.1%	89.1µM*
CCCCn1c(N)c(N(CCC(C)C)C(=O)c2cc(Cl)nc3ccccc23)c(=O)[nH]c1=O	27.4%[59 µM]	19.1%	6.0%	-24.1%	/
CCc1ccc2oc(C(=O)Nc3ccccc3C(=O)OC)cc(=O)c2c1	3.5%[59 µM]	3.1%	45.6%	11.8%	/
SMILES	G9a block	BAZ2B block	HP1b chromo inh	JMJD2A Tudor inh	Sfp PPTase inh
CCc1nnc(NC(=O)c2csc3c2CCC(C)C3)s1 (stereo not drawn)	10.6%	-13.6%	/	/	23.7%
CCN1c2ccccc2NC2C1C(C(C)=O)C(=O)N2c1ccc(Cl)cc1 (stereo not drawn)	44.7µM*	?	-11.4%	?	-6.9%
CC(=O)O[C@H]1C[C@@]2(O)[C@@H](OC(=O)c3ccccc3)C3[C@@](C)([C@@H](O)C[C@H]4OC[C@@]34OC(C)=O)[C@@H](O)[C@H](OC(C)=O)C(=C1C)C2(C)C (stereo partly drawn)	-6.7%[12.7 µM]	-23.3%	6.6%	-23.8%	22.2%
O=C(CC(Nc1ccc(Cl)cc1Cl)C(=O)O)c1ccccc1 (stereo not drawn)	?	-16.9%	21.4%[57 µM]	5.9%	14.1µM*
CCOc1ccc(-c2n[nH]c(=S)n2Cc2ccccc2)cc1	3.55µM*	-10.3%	16.7%	44.7µM*	3.2%
CCOc1cc(/C=N/Nc2cccc(C(=O)O)c2)ccc1OCC(=O)N1CCCCC1	31.6µM*	?	-11.1%	-20.3%	5.0%
